Experimental findings from PMC5540273 (PLoS ONE, 2017) are described below.
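Also: KINOMEscan kinase panel screen.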

One assay relates to TNK1. The following applies: concentration: 1 μM,replicates: in singlicate; n = 1.
As for `COc1cc2ncn(-c3cc(OCC4CCCCC4)c(C(N)=O)s3)c2cc1OC` [GSK204559], the “%Inh” value is listed as 5%.
Same read-out and setting: as for `Cn1cc(-c2cccc3c(N)c(C(N)=O)nnc23)cn1`, the figure is 0%; as for `NC(=O)Nc1sc(-c2ccc(F)cc2)cc1C(N)=O` [GW789449], 32%; as for `c1ccc(Oc2ccc(Nc3ccnc4ccc(-c5ccccn5)cc34)cc2)cc1` [GW407034], 28%.
On the same count and under the same terms, the result for `Cn1ccc2ncnc(Oc3ccc(NC(=O)Nc4cnn(C(C)(C)C)c4)c(Cl)c3)c21` reads 0%.
Same read-out and setting: the result for `Cc1ccc(Nc2ccnc(Nc3ccc4c(c3)CS(=O)(=O)C4)n2)cc1O.Cl` [GW579362] reads 85%; that for `Cc1ccc(C(=O)Nc2ccc(Oc3ccc4nc(NC(=O)C5CC5)cn4c3)c(F)c2)c(=O)n1-c1ccccc1`, 64%.
For the compound `CC(C(=O)NC1CCN(c2ccnc(Nc3ccc(F)cc3)n2)C1)c1ccc(Cl)cc1` (stereo not drawn) [GSK1379713], the “%Inh” value is given as 0%.
Same read-out and setting: the result for `COC(=O)Nc1nc2cc(Oc3ccc(NC(=O)Nc4cc(C(F)(F)F)ccc4Cl)cc3)ccc2[nH]1.Cl` [GW697465] reads 28%; that for `CCOC(=O)N1CCC(n2cnc(-c3ccc(F)cc3)c2-c2ccnc(N)n2)CC1` [SB-219952], 21%; that for `Cn1ccc2ncnc(Oc3ccc(NC(=O)Nc4cc(C(C)(C)C)on4)c(Cl)c3)c21`, 0%.

For another assay, the system named is TNK2. The following applies: concentration: 1 μM,replicates: in singlicate; n = 1.
Turning to `CN1CCN(CCCNc2nccc(-c3c(-c4ccc(F)cc4)nn4cc(C(N)=O)ccc34)n2)CC1` [GW622475], the “%Inh” value was 13%.
Same read-out and setting: as for `C[C@@H]1CNc2c(sc3ccc4nc(-c5ccc(O)cc5)ccc4c23)C(=O)N1`, the figure is 0%; as for `CCn1c(-c2nonc2N)nc2cncc(Br)c21` [SB-738004], 0%.
The same measure, in the same setting: the result for `C[C@@H]1CCN(C(=O)N2CCCC2)C[C@@H]1N(C)c1ncnc2[nH]ccc12` reads 0%; that for `CS(=O)c1ccc(-c2coc3ccc(-c4n[nH]c(=O)o4)cc23)cc1` (stereo not drawn), 0%; that for `CCn1c(-c2nonc2N)nc2cncc(CNC3CCNCC3)c21.Cl` [SB-747651], 8%.
On to `C[C@@H](Oc1cc(-n2cnc3cc(-c4cnn(C)c4)ccc32)sc1C(N)=O)c1ccccc1Cl` [GSK580432], for which the “%Inh” value came out at 64%.
Still for that read-out and setting: as for `CN1CCN(CCNc2nc3cc(Oc4ccc(NC(=O)Nc5cc(C(F)(F)F)ccc5F)cc4)ccc3[nH]2)CC1.Cl.Cl` [GW768504], the figure is 0%.
In the case of `CCNCC(Cc1ccccc1)NC(=O)c1cc(Br)c(-c2ccnc3[nH]ccc23)s1.Cl.Cl` (stereo not drawn) [GSK1383280], the “%Inh” value is recorded as 10%.
Same read-out and setting: the result for `CCCC(=O)Nc1n[nH]c2ncccc12` [SB-601436] reads 0%; that for `COc1cccc(C2=C(Nc3cccc(Cl)c3)C(=O)NC2=O)c1` [SB-341556], 15%; that for `C[C@@H]1CNc2c(sc3ccc4nc(-c5ccncc5)ccc4c23)C(=O)N1`, 0%.
For the compound `CC(=O)c1c(-c2ccncc2)[nH]c(-c2ccncc2)c1C` [GW493036], the “%Inh” value was 19%.
Regarding `CCN1CCN(CCCC(=O)Nc2n[nH]c3nc(-c4ccc(O)cc4)c(Br)cc23)CC1` [SB-731579], the “%Inh” value came out at 0%.
On the same count and under the same terms, as for `O=c1[nH]cc(-c2ccc(O)cc2)c2sc(-c3ccncc3)cc12` [GSK1033723], the figure is 5%.
The same measure, in the same setting: as for `Nc1nccc(-c2ccc3c(N)n[nH]c3c2)n1` [GSK1034945], the figure is 5%; as for `COC(=O)c1cccc(NC(=O)NC2CCN(c3ccnc(NCc4ccc(F)cc4)n3)CC2)c1` [GSK1379860], 15%.
Regarding `COc1cc2nccc(Nc3ccc(Oc4ccccc4)cc3)c2cc1OC.Cl` [GI261656], the “%Inh” value turned out to be 47%.
Same read-out and setting: the result for `Cn1ccc2ncnc(Oc3ccc(NC(=O)Nc4cccc(C(F)(F)F)c4)c(Cl)c3)c21` reads 0%; that for `CNC(=O)c1ccccc1Nc1nc(Nc2cccc(CS(C)(=O)=O)c2)ncc1C.O=CO` [GSK1520489], 98.9%.
Same read-out and setting: as for `Cc1cccc2c(-c3ccncc3)c(-c3ccc(F)cc3)nn12.Cl` [GW461487], the figure is 9%; as for `Cc1nnc(-c2ccc3occ(-c4ccc(S(C)=O)cc4)c3n2)o1` (stereo not drawn), 0%.
On the same count and under the same terms, as for `OCCn1cc(-c2cnc3nnn(Cc4ccc5ncccc5c4)c3n2)cn1`, the figure is 0%; as for `COC(=O)c1cccc(NC(=O)NC2CCN(c3ccnc(Nc4cc(OC)c(OC)c(OC)c4)n3)C2)c1` (stereo not drawn) [GSK1379767], 4%; as for `O=C(Nc1cccc(C(F)(F)F)c1)c1cccc(Oc2ccc3nccn3n2)c1`, 0%.
